In PubChem BioAssay (NCATS):
For part of these data: Potency and affinity values are given separately. Active and inactive are the calls of the source. No rule for the calls is given here.

Columns and labels:
[1] = Ebola virus entry assay, green fluorescence channel
[2] = Ebola virus entry assay, blue channel fluorescence
[3] = Ebola virus entry assay, ratio channel
[4] = Ebola virus entry assay, green channel fluorescence
[5] = Ebola virus entry assay, reporter ratio channel; Channel type: primary
[6] = Ebola virus entry assay, blue channel (ratio component)

Measured: efficacy
For efficacy in this document: 0% is about no effect.

NCCNC(=O)c1ccc(Cl)cn1
inactive: [1] -25.1% | [2] | [3] | [4] | [5] | [6]

Cc1cccc(C)c1NC(=O)C(C)N (configuration not stated)
inactive: [1] -28.5% | [2] | [3] | [4] | [5] | [6]

C[C@@]12CCC[C@H]1[C@@H]1CC[C@H]3C[C@@H](O)CC[C@]3(C)[C@H]1CC2
inactive: [1] -12.6% | [2] | [3] | [4] | [5] | [6]

Cc1sccc1Br
inactive: [1] -12.3% | [2] | [3] | [4] | [5] | [6]

CN(C)C(=O)Oc1cccc([N+](C)(C)C)c1
inactive: [1] -10.1% | [2] | [3] | [4] | [5] | [6]

CC(=O)OCC(=O)NCCCOc1cccc(CN2CCCCC2)c1
inactive: [1] -11.5% | [2] | [3] | [4] | [5] | [6]

CCC(=O)c1ccc(O)cc1
inactive: [1] -30% | [2] | [3] | [4] | [5] | [6]
